Screening results from PubChem.
Sampled rows, rich in hits. Any-hit rate of the full collection: about 4.2%.
TRPV1 potentiator: enhances activation of the human vanilloid receptor TRPV1; TRPV1-expressing cells, Fluo-8 calcium influx, capsaicin EC20 potentiation; hit rate 0.02% among 320,000; AID 540277; potentiation, % at 8.33 µM; Q8NER1; in the data active = potentiation above about 80%; inconclusive = between about 30% and that limit; also: 0% is about no effect
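Cells expressing TRPV1 were dye-loaded with Fluo-8 and read kinetically: 10 s baseline, 3 min after compound (agonist portion), then 2 min after EC20 capsaicin (allosteric enhancer portion). Calcium-bound dye fluorescence at 480/520 nm.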
D1 PAM: potentiators of human D1 dopamine receptor; P21728; HEK293 TREx D1 cells, calcium flux, dopamine EC20 potentiation; potentiation, % at 10 µM; hit rate 0.036% among 360,000; in the data active = potentiation above about 30%; also: 0% is about no effect
Target sequence (P21728 whole entry, looked up): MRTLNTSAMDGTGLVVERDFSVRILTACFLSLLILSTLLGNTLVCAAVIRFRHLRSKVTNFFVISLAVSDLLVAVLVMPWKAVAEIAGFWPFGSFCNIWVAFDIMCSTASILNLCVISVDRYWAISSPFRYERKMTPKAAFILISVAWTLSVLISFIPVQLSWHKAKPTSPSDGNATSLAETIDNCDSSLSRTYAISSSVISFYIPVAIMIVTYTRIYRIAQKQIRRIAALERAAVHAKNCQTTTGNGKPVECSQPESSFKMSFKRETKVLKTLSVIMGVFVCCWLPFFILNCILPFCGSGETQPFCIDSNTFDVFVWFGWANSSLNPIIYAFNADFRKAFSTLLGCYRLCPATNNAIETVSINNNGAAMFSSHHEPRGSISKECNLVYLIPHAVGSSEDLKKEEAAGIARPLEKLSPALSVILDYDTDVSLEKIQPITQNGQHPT
TRPV1 ag: human TRPV1 agonism; TRPV1-expressing cells, Fluo-8 calcium influx, agonist mode; activation, % at 8.33 µM; hit rate 0.19% among 320,000; AID 540275; in the data active = activation above about 80%; inconclusive = between about 30% and that limit; also: 0% is about no effect
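Fluo-8 calcium influx in TRPV1-expressing cells, kinetic read (ex 480/em 520 nm). Compound added and read 3 min for agonist activity, followed by capsaicin at EC20 final and 2 min further read for enhancement.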
D1 antagonist: human D1 dopamine receptor antagonism. P21728. HEK293 TREx D1 cells, calcium flux, dopamine EC80; stronger effect = lower value. activity change, negative = inhibition, % at 10 µM. hit rate 3.2% among 360,000. AID 504652; in the data active = activity change below about -30%; also: % is scaled to controls: 0 for no effect and ±100 for the full control effect
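Using tetracycline-induced force-coupled D1 Hek293 cells and a calcium dye, signals were followed for 180 s after compound, then for 180 s after EC80 dopamine, to detect inhibitors.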
D1 ag: agonists of human D1 dopamine receptor; HEK293 T-REx D1 cells, calcium flux, agonist mode; activation, % at 2 µM; hit rate 1% among 360,000; AID 504660; in the data active = activation above about 30%; also: 0% is about no effect
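Inducible HEK293 T-REx D1 cells, force-coupled to calcium signalling, were plated at 4000 cells/well with tetracycline and held overnight at 30 C. After no-wash calcium dye loading, compound-evoked calcium rise over 180 s flagged agonists.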
Active calls of the source: *; ? = inconclusive; / = no result shown.

SMILES	TRPV1 potentiator	D1 PAM	TRPV1 ag	D1 antagonist	D1 ag
COc1ccc2oc(=O)c(-c3csc(/C(C#N)=C/c4ccc(F)cc4)n3)cc2c1	/	1	/	-31*	-1
COc1ccccc1NC(=S)N(Cc1ccccc1)Cc1ccccn1	-9	-5	23	-8	-2
COc1ccccc1C(=O)NCCn1cc(SCc2ccc(C)cc2)c2ccccc21	/	-4	/	-8	-1
COc1ccc(OCc2nc(C#N)c(NCc3ccccc3Cl)o2)cc1	/	-6	/	-8	22
Clc1ncnc2scc(C3COc4ccccc4O3)c12 (stereo not given)	-6	-4	?	-13	0
COc1cc(NC(=O)CN2C(=O)NC(c3ccccc3)(c3ccccc3)C2=O)cc(OC)c1	3	2	1	-8	9
CCOc1ccc(NC(=O)NC(=O)N(C(C)C)S(C)(=O)=O)cc1	1	-4	-3	-35*	4
COc1ccc(N2CCN(C(c3ccccc3)c3nnc(-c4ccccc4Cl)o3)CC2)cc1 (stereo not given)	/	-8	/	1	0
COc1cc(OC)c(CN2CCc3c([nH]c4ccccc34)C2)cc1Br	5	-9	-1	-49*	7
COc1ccc(NC(=O)Nc2ccc3c(c2)N(C)C(=O)CS3)cc1Cl	-2	-7	?	-33*	13
CCC(C)NC(=O)c1ccc2nc(Cc3ccc(OC)cc3)oc2c1 (stereo not given)	-1	0	20	18	1
COc1cc(C(=O)NNC(=S)NC(=O)c2ccc(F)cc2)cc(OC)c1OC	?	-3	-4	-4	44*
COc1ccc(NC(=O)CSc2nc3ccc(OC)cc3[nH]2)cc1	0	-5	27	4	0
O=C(Nc1ccccc1)c1ccccc1NS(=O)(=O)c1ccc(Cl)s1	13	-8	7	-35*	30
Cc1nc2nc(SCC(=O)NCCc3ccc(Cl)cc3)nn2c(C)c1Cc1c(F)cccc1Cl	/	1	/	1	-3
CC(C)CCNC(=O)c1c[nH]c2ccc(S(=O)(=O)N3CCOCC3)cc2c1=O	-2	-6	82*	0	2
FC(F)Oc1ccc(NC(=S)NCc2cccnc2)cc1	-17	6	3	-3	5
CCCOc1ccc(N2C(=O)CC(N3CCN(c4nc5ccccc5s4)CC3)C2=O)cc1 (stereo not given)	26	3	-4	-31*	3
CN1CCN(Cc2c(O)ccc3occ(C(=O)c4ccccc4)c23)CC1	20	-11	0	-77*	15
COc1ccc(Cn2c(C)nc3ccc([N+](=O)[O-])cc3c2=O)cc1	1	-6	-2	-30*	12
Cc1nn2c(-c3ccccc3)ccnc2c1Br	1	1	9	25	1
CCN1CCN(C(=O)c2ccc(CSc3ccc(C)cc3)cc2)CC1	27	21	1	5	183*
CCOC(=O)C1CCCN(C2=NC(=O)/C(=C/c3ccc(N(C)C)cc3)S2)C1 (stereo not given)	-21	-7	11	3	60*
O=C(NCc1ccccc1Cl)c1ccc(CS(=O)(=O)c2ccc(Br)cc2)o1	/	-3	/	3	46*
COc1cccc(CNC(=O)CCCn2c(=O)c3cccn3c3ccc(F)cc32)c1OC	/	-1	/	12	2
SMILES	TRPV1 potentiator	D1 PAM	TRPV1 ag	D1 antagonist	D1 ag
Cc1ccc(-c2csc(NC(=O)CSc3nc4ccccc4o3)n2)cc1	2	-4	1	-35*	4
COc1cc(CNc2ncc(-c3ccc(Br)cc3)n2C)cc(OC)c1O	-4	-9	-4	-42*	2
CCN(CC)S(=O)(=O)c1ccc2c(c1)N(CC(=O)Nc1ccc(F)cc1)C(=O)CO2	/	-3	/	8	-1
CC(C)(C#CC(O)(c1ccccc1)c1ccccc1)N1CCCCC1	-8	-2	12	3	3
CCOC(=O)C1CCCN(c2c(N3CCN(C4CCCCC4)CC3)c(=O)c2=O)C1 (stereo not given)	1	/	1	-6	1
Cc1c(Cl)cccc1N1C(=O)CC(N(O)c2ccccc2)C1=O (stereo not given)	17	-3	0	5	1
Cc1ccc(NC(=O)OC(C)CNC(=O)Oc2cccc(C)c2)cc1 (stereo not given)	-6	-6	-9	-32*	3
COc1ccc(-c2cc(C(F)(F)F)n3nc(C)c(-c4ccccc4)c3n2)cc1OC	/	2	/	-1	0
O=C(CCc1ccccc1)N(Cc1cccnc1)c1nc2ccc(F)cc2s1	/	-1	/	/	10
CCOc1ccc(CNC(=O)C2CCN(C(=O)N3CC(CC)Oc4ccc(C)cc43)CC2)cc1OC (stereo not given)	/	7	/	4	3
O=[N+]([O-])c1ccc(N/N=C/c2ccc[nH]2)cc1	?	-5	0	-44*	79*
COc1ccc(CNC(=O)Cc2ccc(NC(=O)N3CCSc4ncccc43)cc2)cc1	/	-1	/	-6	1
O=C(CSc1nnc(CNC(=O)c2cccs2)o1)Nc1ccc2c(c1)OCO2	1	-2	-5	-36*	-2
COc1cccc(Nc2nc(-c3sc(C)nc3C)cs2)c1	24	-17	1	-28	0
Clc1c(CSc2nc3ccccc3o2)nc2ccccn12	0	-8	1	-39*	1
N#CC1=C(N)SC(N)=C(C#N)C1CCC1CCCCC1	1	-8	-3	-27	43*
COC(=O)CSc1nc2ccccc2o1	-1	-6	8	-37*	1
O=C1CC(c2nc3ccccc3n2Cc2c(F)cccc2Cl)CN1c1cccc(C(F)(F)F)c1 (stereo not given)	/	-5	/	-2	4
CCOc1ccc(C(=O)Nc2ccc3oc(-c4ccc5ccccc5c4)nc3c2)cc1	/	0	/	-8	1
Cc1noc(C)c1COc1ccccc1C(=O)N(C)Cc1ccc(F)cc1	12	-4	2	-11	2
CCc1ccc(-c2cn3c(n2)sc2cc(C(=O)NC4CCCCC4)ccc23)cc1	/	-3	/	11	0
COc1ccc(NC(=O)c2n[nH]c(=O)c3ccccc23)cc1S(=O)(=O)N1CCCCC1	-8	-1	8	-39*	1
Cc1ccc(CNC(=O)c2cc(=O)c3ccccc3o2)cc1	19	/	1	-35*	16
CCCCCCCn1c(=O)c(C(=O)OC)c(N)c2ccccc21	15	-9	26	-16	42*
COc1ccc(N(C(=O)CNC(=O)c2cccs2)C(C(=O)NCC2CCCO2)c2ccccc2)cc1 (stereo not given)	4	-6	0	-13	30
CCOc1cc(/C=C(/C#N)C(=O)Nc2ccc(O)cc2)cc(Br)c1O	-6	-5	24	9	48*
